In the library only some 6.1% were active in any assay of this set; here they are far more common.
D1 antagonist – human D1 dopamine receptor antagonism; P21728; HEK293 TREx D1 cells, calcium flux, dopamine EC80; stronger effect = lower value; activity change, negative = inhibition, % at 10 µM; 360,000 compounds, 3.2% hits; in the data active = activity change below about -30%; also: % is scaled to controls: 0 for no effect and ±100 for the full control effect
Target sequence (P21728 whole entry, looked up): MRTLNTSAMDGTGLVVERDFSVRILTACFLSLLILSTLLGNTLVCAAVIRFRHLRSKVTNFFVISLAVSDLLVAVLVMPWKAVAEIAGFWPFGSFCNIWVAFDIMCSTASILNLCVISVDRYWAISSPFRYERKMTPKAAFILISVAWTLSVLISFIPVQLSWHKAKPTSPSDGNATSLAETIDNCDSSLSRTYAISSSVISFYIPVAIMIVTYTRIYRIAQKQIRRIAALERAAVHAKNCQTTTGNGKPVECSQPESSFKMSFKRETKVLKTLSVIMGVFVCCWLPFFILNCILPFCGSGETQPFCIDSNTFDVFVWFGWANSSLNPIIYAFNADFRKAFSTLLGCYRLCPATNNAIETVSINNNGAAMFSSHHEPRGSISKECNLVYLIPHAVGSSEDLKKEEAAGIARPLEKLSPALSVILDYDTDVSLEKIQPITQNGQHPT
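Cells carrying a force-coupled, tetracycline-inducible human D1 receptor report calcium flux. Each well gets a 10 s baseline, compound with 180 s monitoring, then an EC80 dopamine stimulus with a second 180 s kinetic read.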
D3 ag – agonists of human D3 dopamine receptor; P35462; D3R DiscoveRx beta-arrestin cells, luminescence, 90 min; max activation, %; 410,000 compounds, 0.58% hits; in the data active = max activation above about 30%; also: 0% is about no effect
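Cells at 1500/well, incubated overnight, then treated with pinned compounds (dopamine as control) for 90 min at 37 degrees C. DiscoveRx reagent added for 30 - 60 minutes at room temperature; luminescence read.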
D1 PAM – enhances dopamine response at the human D1 receptor; HEK293 TREx D1 cells, calcium flux, dopamine EC20 potentiation; AID 504651; potentiation, % at 10 µM; 360,000 compounds, 0.036% hits; P21728; in the data active = potentiation above about 30%; also: 0% is about no effect
D1 ag – agonists of human D1 dopamine receptor | P21728 | HEK293 T-REx D1 cells, calcium flux, agonist mode | activation, % at 2 µM | 360,000 compounds, 1% hits | AID 504660; in the data active = activation above about 30%; also: 0% is about no effect
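Tetracycline-induced HEK293 TREx D1 cells, force-coupled to calcium signalling, were dye-loaded with a no-wash calcium kit. Compound was pin-added after a 10 s baseline. Fluorescence was read kinetically at 1 cycle/s for 180 s, with calcium rises flagged as agonism.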
ERG-DNA inh – blocks human ERG Ets domain binding to DNA; P11308; fluorescence polarization, His-ERG Ets domain / labelled DNA; Potency, µM (doses to about 76.9 µM), without a hit: top-dose FP activity, negative = inhibition, usual class: inhibitors; 370,000 compounds, 0.028% hits; AID 624246; active = well fitted inhibition curve with a large enough effect in the polarisation, with a control signal flat; inconclusive = small, poorly fitted or top-dose-only effect, or effect the other way, or a change in a side signal; inactive = no such curve, though single readings can be large or run the other way; the % refers to the polarisation;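 also: polarization taken with two DNA probes labelled with fluorescein and Texas red; potency is read from the fitted curve at half-maximal effect; % of control where 0% means no effect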
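His-tagged ERG Ets domain (1 uM in the protein solution; 300mM KCl, 50mM Tris-HCl, 1mM EDTA, 1mM DTT, pH 7.5) received compound, then a probe mix of 5 nM fluorescein-DNA and 100nM Texas-615-DNA. Fluorescence polarization was read for both dyes.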
DRD3 antagonist – blocks the human D3 dopamine receptor | P35462 | D3R cells, DiscoveRx beta-arrestin luminescence, antagonist mode; stronger effect = lower value | max response, negative = inhibition, % | 360,000 compounds, 2.5% hits; in the data active = max response below about -50%; inconclusive = no clear call, values can overlap the other calls; also: % is scaled to controls: 0 for no effect and ±100 for the full control effect
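Cells plated overnight at 1500 cells/well, then exposed to library compounds with dopamine controls for 90 minutes at 37 degrees C. DiscoveRx reagent added for 30–60 minutes at room temperature; luminescence read, quantitative HTS format.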
Active calls of the source: *; ? = inconclusive; / = no result shown; ! = repeats disagree.

SMILES	D1 antagonist	D3 ag	D1 PAM	D1 ag	ERG-DNA inh	DRD3 antagonist
COc1ccc(CNC(=O)C(c2ccco2)N(C(=O)Cc2cccs2)c2cccnc2)cc1 (stereo not given)	-35*	4	-3	6	-3%	3
O=C(Nc1cccc(C(F)(F)F)c1)c1ccc(Cn2cc(Br)cn2)o1	-31*	4	-5	34*	-2%	7
CCCCN(C(C)=O)c1c(CC)nc2ccc(C(=O)NCCOc3ccc(OC)cc3)cn12	/	2	/	/	/	0
Cn1nnnc1Sc1ncnc2scc(-c3ccc(F)cc3)c12	7	5	-3	0	0%	-57*
COC(=O)c1ccc2c(c1)C(C)(C)C(/C=C/c1ccc(OC)c(OC)c1OC)=[N+]2C	-2	-21	-7	5	?	-88*
CCn1c(=O)cc(N2CCOCC2)[nH]c1=O	-21	0	-3	4	-11%	2
CCc1ccc(Nc2cc(C(=O)NCCCN3CCOCC3)c3ccccc3n2)cc1	-26	-7	-6	51*	10%	1
CC(CCc1ccccc1)NCC#N (stereo not given)	4	32*	-7	1	-3%	-6
CN(C)C(=O)c1ccc2c(c1)N(CC(=O)NCc1ccccc1Cl)C(=O)C1CCCCN21 (stereo not given)	-3	-1	0	1	1%	/
CNc1nc(N)nc(-c2cc(Cl)ccc2OC)n1	-30*	20	0	-1	17%	?
COc1ccccc1CNCC(=O)Nc1cc(S(=O)(=O)N2CCCCCC2)ccc1Cl	-8	3	-6	17	6%	-60*
COc1ccccc1N1CCN(C(=O)Cn2c(=O)n3nc(-c4cccc(C)c4)nc3c3ccccc32)CC1	/	3	5	0	0%	/
Cc1nn(Cc2ccc(C(=O)NN)cc2)c(C)c1Cl	-44*	-8	4	2	13%	-1
CC(=O)Nc1ccc(Nc2nc(Cl)nc(Nc3ccc(NC(C)=O)cc3)n2)cc1	-36*	-2	0	4	-2%	-24
COc1ccc(C)cc1-n1c(-c2ccncc2)n[nH]c1=S	-32*	0	-4	1	5%	-11
Cn1c(=O)c(/C=C/c2ccc(F)cc2)nc2ccccc21	-2	-4	-3	0	-3%	-10
O=C(NCc1ccccc1)c1cc(C2COCCN2C(=O)c2ccccc2)on1 (stereo not given)	/	-4	/	/	/	36
CCN(CC)S(=O)(=O)c1ccc(N=Nc2c(C)[nH]n(C(N)=S)c2=O)cc1	-26	9	10	4	-9%	-93*
CCN(CC)c1ccc(C2=NNC(=O)CC2C)cc1[N+](=O)[O-] (stereo not given)	-44*	-12	-9	3	-2%	-9
CCn1cc(C(=O)NCCc2ccc(C)cc2)c(=O)c2cc(S(=O)(=O)N3CCC(C)CC3)ccc21	13	2	2	-1	18%	/
Cc1cccc(C(=O)N2CCN(Cc3ccc4c(c3)OCO4)CC2)c1	-13	-12	-3	0	18%	-80*
Nc1ncnc2c1ncn2[C@@H]1O[C@H](C(=O)N2CCCN(Cc3cccs3)CC2)[C@@H](O)[C@H]1O	/	12	/	/	/	19
O=C(Nc1ccccc1N1CCOCC1)C1=NN(c2ccccc2)C(=O)CC1	-12	-4	2	1	-8%	-52*
CCOC(=O)CN1C(=O)S/C(=C/c2ccc(N3CCCCC3)o2)C1=O	11	-1	-2	55*	16%	15
CCc1nnc(SCc2cc(C)ccc2C)c2cc3sc(C)cc3n12	-8	11	3	1	1%	/
SMILES	D1 antagonist	D3 ag	D1 PAM	D1 ag	ERG-DNA inh	DRD3 antagonist
CC(=Nc1cccc(O)c1)c1sc2ccccc2c1O	-28	-10	-7	68*	/	-24
COc1ccc(-n2cc(CNCCc3ncc(C)[nH]3)c(-c3ccccc3Cl)n2)cc1	2	-3	3	2	1%	-19
C=CCNCCCOc1ccc(Cl)cc1Br	16	-15	-3	14	-5%	-67*
CN(CCOc1ccccc1)Cc1ccccc1	/	-1	/	/	/	-117*
Cc1cc(C)n(Cc2ccc(C(=O)Nc3cccc(Br)c3)o2)n1	-28	-13	-2	38*	4%	-16
CC(=O)N(C)C1=C(O)c2ccccc2C(=O)C1=O	-2	-1	-2	3	-2%	33
C=CCN(CC=C)CC(O)CN(c1cc([N+](=O)[O-])ccc1OC)S(=O)(=O)c1ccccc1 (stereo not given)	2	-41	-4	3	-8%	-84*
Cc1cc(C)c2cc3c(N)c(C(=O)N4CCc5ccccc5C4)sc3nc2c1	9	3	-5	2	/	-11
O=C(COC(=O)CSc1ccc([N+](=O)[O-])cc1)NCCCc1ccccc1	-33*	3	-8	9	13%	7
O=S(CC(O)(c1ccccc1)c1ccccc1)CC(O)(c1ccccc1)c1ccccc1	/	-13	/	/	/	0
O=C(Nc1cccc(Cl)c1)OCCOC(=O)Nc1cccc(Cl)c1	/	4	/	/	2%	-5
Cc1ccc(C(C)C)c(OCCCN2CCc3ccccc3C2)c1	35	-20	-5	-1	-23%	-85*
CCOc1cc(/C=C2/SC(=S)NC2=O)ccc1OC(=O)c1ccco1	-19	6	-2	2	38%	6
O=C(CN(c1ccccc1)S(=O)(=O)c1ccccc1)NCCSc1nc2ccccc2s1	-63*	8	1	8	20%	-1
COc1ccc(OC)c(N=c2oc3cc(O)ccc3cc2C(N)=O)c1	-36*	0	-12	0	-2%	?
Cc1cc(C)n2nnnc2c1C#N	-2	10	-1	0	-2%	-18
Cc1ccc(S(=O)(=O)NCCCCCC(=O)NC(C)(C)CO)cc1	4	2	-1	0	-14%	23
O=C(CN1CCN(C(=O)c2cccc(S(=O)(=O)N3CCCC3)c2)CC1)Nc1cccc(F)c1	-33*	3	-4	3	12%	16
Cc1nc(C(=O)Nc2ccccc2)sc1C1(C)CC(c2cccc([N+](=O)[O-])c2)=NO1 (stereo not given)	-33*	4	-6	4	-6%	-3
COc1ccc(NC(=O)C2=C(C)Nc3ncnn3C2c2cccn2C)cc1 (stereo not given)	-6	2	0	9	1%	/
Cc1ccc(Nc2c([N+](=O)[O-])cc(C(=O)N3CC(=O)Nc4ccccc43)cc2[N+](=O)[O-])c(C)c1	17	-3	8	-2	-5%	?
NC(=O)c1ccsc1NC(=O)COC(=O)Cc1c[nH]c2ccccc12	-34*	22	-10	14	-2%	10
Cc1ccccc1OCC(=O)N1N=C(C(F)(F)F)CC1(O)C(C)(C)C (stereo not given)	15	-5	5	59*	4%	-18
O=C(NC(c1ccc(-c2ccccc2)cc1)c1cnccn1)C1CCN(CCOc2ccc(F)cc2)CC1 (stereo not given)	/	-13	/	/	/	-21

Screening data as filed in PubChem BioAssay.
